Laboratory results taken from PubChem BioAssay (NCATS).
Results filed as inconclusive are left out. The source made the active and inactive calls. The call rests on the fitted dose curve; in most records, active means well fitted inhibition curve with a large enough effect; inconclusive means small, poorly fitted or top-dose-only effect, or effect the other way; inactive means flat fitted curve, though single readings scatter.

What follows are compounds tested against ATP-dependent 6-phosphofructokinase (Trypanosoma brucei brucei) (UniProt O15648) (assay: qHTS Validation Assay to Find Inhibitors of T. brucei phosphofructokinase (AID 485368)). Conditions: T. brucei PFK enzyme assay, qHTS 7-point titration; series mostly up to 57.5 µM.
ATP-dependent 6-phosphofructokinase (Trypanosoma brucei brucei), sequence (O15648 whole entry, looked up): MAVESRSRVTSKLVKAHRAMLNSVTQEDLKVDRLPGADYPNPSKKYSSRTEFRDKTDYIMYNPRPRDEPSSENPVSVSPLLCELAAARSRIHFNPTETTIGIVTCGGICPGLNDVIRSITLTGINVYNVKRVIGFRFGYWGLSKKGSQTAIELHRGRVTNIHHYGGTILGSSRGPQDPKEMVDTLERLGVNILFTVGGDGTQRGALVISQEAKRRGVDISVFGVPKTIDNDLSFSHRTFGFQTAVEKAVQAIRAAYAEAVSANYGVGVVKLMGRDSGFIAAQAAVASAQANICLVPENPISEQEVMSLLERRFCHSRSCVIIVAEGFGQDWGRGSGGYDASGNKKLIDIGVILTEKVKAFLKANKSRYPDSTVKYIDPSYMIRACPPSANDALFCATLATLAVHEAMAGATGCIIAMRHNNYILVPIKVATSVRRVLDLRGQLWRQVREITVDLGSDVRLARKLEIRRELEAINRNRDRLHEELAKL
From the text: NIH Molecular Libraries Probe Production Network [MLPCN]
NIH Chemical Genomics Center [NCGC]
PI Name: Malcolm Walkinshaw, University of Edinburgh
Various species of the protozoan family Trypanosomatidae are responsible for a range of serious human diseases in tropical and subtropical areas of the world. […] Many of the disorders caused by trypanosomatids are fatal if left untreated, but most currently used drugs are inefficient and toxic.
Oxidative metabolism involving the mitochondrial tricarboxylic acid cycle and oxidative phosphorylation are repressed in these parasites, and recent RNA interference (RNAi) experiments have shown that even partial depletion of certain individual glycolytic enzymes can lead to the death of cultured parasites. One such glycolytic enzyme, phosphofructokinase (PFK), catalyzes the formation of fructose-1,6-bisphosphate (F1,6BP) and ADP from fructose-6-phosphate (F6P) and ATP, and in many metabolic circumstances makes an important contribution to the control of flux through the glycolytic pathway. As a specific glycolytic target, PFK is particularly attractive as it catalyzes the first irreversible step in glycolysis, and structural and kinetic studies have shown very substantial and essential differences from corresponding host enzymes, allowing for the discovery of parasite-selective inhibitors.
The goal of this screen is to find small-molecule inhibitors of T. brucei PFK using a biochemical assay that measures PFK activity as a function of ADP production. A luminescence-based assay for T. brucei PFK activity has been developed which uses luciferase to detect production of ADP. Traditional luciferase-based nucleotide detection reagents rely on ATP production as a direct substrate for the luciferase reaction; however, PFK catalyzes the transfer of a phosphate from ATP to F6P, resulting in the net depletion of ATP. To directly measure the ADP product of the PFK reaction, we used the ADP-Glo detection kit (Promega), which utilizes two separate reactions to 1) deplete all remaining uncatalyzed ATP and 2) convert all remaining ADP to ATP, which is then detected through a traditional luciferase-coupled reaction. Compounds were screened as a concentration-titration series that ranged from 57 uM to 0.7 nM.
NCGC Assay Protocol Summary:
Substrate buffer was dispensed into white, solid 1536-well plates at 3uL/well in 0.1M triethanolamine (TEA) buffer, pH 8.0, containing final concentrations of 5 mM MgCl2, 0.01% Tween20, 0.5 mM fructose-6-phosphate (F6P) and 0.1mM ATP. Then, 23 nL of compounds or DMSO were delivered to each well using a pin tool. One uL T. brucei PFK (0.1M TEA, 0.01% Tween20, 0.1% bovine serum albumin (BSA) and 1.25nM PFK, final concentrations) was then dispensed, and plates were incubated at room temperature for 45 min. The luminescent detection reagent, ADP-Glo (Promega), was then added in two steps: the first reagent, ADP-Glo (which converts remaining uncatalyzed ATP), was added at 2.5uL/well and incubated for ten minutes at room temperature, and the second component, Kinase Detection reagent (which converts ADP to ATP as a substrate for luciferase-based luminescence), was added immediately after at 5uL/well, followed by one final ten minute room temperature incubation. The plates were measured on a ViewLux plate reader for luminescent signal using a clear filter with a one second exposure. The %Activity was determined from the corrected luminescence values. As no specific T. brucei PFK inhibitors have been identified in the literature, 1x (1.25nM) and 0x PFK enzyme controls (untreated) were included to normalize %Activity of identified inhibitors; 0x enzyme values corresponded to 100%Activity (full inhibition), while 1x PFK enzyme values were used to normalize 0%Activity (no inhibition).
Concentration-response curves were fitted to the signals arising from the resulting luminescence. […]

Row | Compound | outcome
1 | CCNC(=O)N1CCN(CCCC(c2ccc(F)cc2)c2ccc(F)cc2)CC1 | inactive
2 | Cc1nc2ccccn2c(=O)c1CCN1CCC(C(=O)c2ccc(F)cc2)CC1 | inactive
3 | C[C@H](CS)C(=O)N1CCC[C@H]1C(=O)O | inactive
4 | CCN(CC)CCNC(=O)c1ccc(NC(C)=O)cc1 | inactive
5 | CNCCC(Oc1ccccc1OC)c1ccccc1 (stereo not given) | inactive
6 | O=C(O)CN(CCOCCOCCN(CC(=O)O)CC(=O)O)CC(=O)O | inactive
7 | NC(N)=N/N=C/c1c(Cl)cccc1Cl | inactive
8 | CC(=O)Oc1cc(C(C)C)c(OCCN(C)C)cc1C | inactive
9 | O=C1NCN(c2ccccc2)C12CCN(CCCC(c1ccc(F)cc1)c1ccc(F)cc1)CC2 | inactive
10 | Cc1ccc(=O)n(-c2ccccc2)c1 | inactive
11 | CCN1CCc2nc(N)oc2CC1 | inactive
12 | COCCOC(=O)C1=C(C)NC(C)=C(C(=O)OC(C)C)C1c1cccc([N+](=O)[O-])c1 (stereo not given) | inactive
13 | CNCCCN1c2ccccc2CCc2ccccc21 | inactive
14 | Cc1cc(C)c(/C=C2\C(=O)Nc3ccccc32)[nH]1 | inactive
15 | COCC(=O)O[C@]1(CCN(C)CCCc2nc3ccccc3[nH]2)CCc2cc(F)ccc2[C@@H]1C(C)C | inactive
16 | CN(C)C(=O)Oc1ccc[n+](C)c1 | inactive
17 | CCCNC(C)C(=O)Nc1ccccc1C (stereo not given) | inactive
18 | CC(C)(C)c1ccc(C(=O)CCCN2CCC(OC(c3ccccc3)c3ccccc3)CC2)cc1 | inactive
19 | COc1ccc2c(c1OC)C(=O)O[C@@H]2[C@H]1c2c(cc3c(c2OC)OCO3)CCN1C | inactive
20 | CO[C@@]1(NC(=O)CSCC#N)C(=O)N2C(C(=O)O)=C(CSc3nnnn3C)CS[C@@H]21 | inactive

Row | Compound | outcome
21 | N[C@@H](COP(=O)(O)O)C(=O)O | inactive
22 | COc1cc2c(cc1OC)-c1cc(=Nc3c(C)cc(C)cc3C)n(C)c(=O)n1CC2 | inactive
23 | CN(C(=O)CCCOc1ccc2[nH]c(=O)ccc2c1)C1CCCCC1 | inactive
24 | C[C@]12CCC(=O)C=C1CC[C@@H]1[C@@H]2CC[C@@]2(C)[C@H]1CC[C@]2(O)C(=O)CO | inactive
25 | C[C@]12CCC(=O)C=C1CC[C@@H]1[C@@H]2C(=O)C[C@@]2(C)[C@H]1CC[C@]2(O)C(=O)CO | inactive
26 | O=C(CCNNC(=O)c1ccncc1)NCc1ccccc1 | inactive
27 | Cc1ccc(Cl)c(Nc2ccccc2C(=O)O)c1Cl | inactive
28 | COc1ccc(CN(CCN(C)C)c2ccccn2)cc1 | inactive
29 | NC1=NCC2c3ccccc3Cc3ccccc3N12 (stereo not given) | inactive
30 | C[C@@H](O)[C@H]1C(=O)N2C(C(=O)O)=C(SCCN=CN)C[C@H]12 | inactive
31 | CCCN(CCC)C(=O)C(CCC(=O)O)NC(=O)c1ccccc1 (stereo not given) | inactive
32 | CN1CCN(C2=Nc3ccccc3Oc3ccc(Cl)cc32)CC1 | inactive
33 | O=C(O)CP(=O)(O)O | inactive
34 | COc1ccc([C@@H]2Sc3ccccc3N(CCN(C)C)C(=O)[C@@H]2OC(C)=O)cc1 | inactive
35 | CC[N+](C)(C)c1cccc(O)c1 | inactive
36 | C[N+](C)(C)CCOC(=O)CCC(=O)OCC[N+](C)(C)C | inactive
37 | NC(=O)N1c2ccccc2C=Cc2ccccc21 | inactive
38 | COc1cc(Cc2cnc(N)nc2N)cc(OC)c1OC | inactive
39 | CC(=O)Nc1nnc(S(N)(=O)=O)s1 | inactive
40 | CCOC(=O)c1cnc2c(cnn2CC)c1NN=C(C)C | inactive
